Pf growth 96h: inhibits malaria parasite growth, 96 h; Potency, µM (series often up to 28.7 µM), most hits filed as inhibitors; hit rate 6.9% among 320,000; P. falciparum luciferase reporter growth, 96 h
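96 h incubation, 37 C, 5% CO2, of luciferase-reporter P. falciparum-infected RBCs (2% hematocrit, 0.05% parasitemia final) with test compounds; endpoint luminescence.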
Cycloheximide cs: counter-screen hit for Shiga toxin inhibitors, cycloheximide. cell reporter, cycloheximide protein synthesis inhibition counterscreen. hit rate 12% among 300,000. AID 2314. max response, %; in the data active means max response mostly above about 13%, no sharp cut-off; inactive means mostly below about 14%; further: read at 38.3 µM for the half of the compounds with a filed dose
Shiga inhibitor: inhibitors of Shiga toxin in Vero cells. Vero cells, Shiga toxin protein synthesis inhibition reporter. inhibition, % at 38.7 µM. hit rate 9.2% among 290,000; in the data active means inhibition mostly above about 28%, no sharp cut-off; inactive means mostly below about 43%
Sm TGR block: blocks Schistosoma mansoni thioredoxin glutathione reductase; purified TGR, DTNB reduction, TNB absorbance 405 nm; Q962Y6; Potency, µM (doses to about 114 µM), actives largely listed as inhibitors; hit rate 3% among 360,000; further: nearly all actives have a fitted effect of over 60% in size
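TGR 20 nM + NADPH 100 uM (dispensed conc.), cpd preinc 15 min RT; start with NADPH (500 uM addition) then DTNB (15 mM addition). Kinetic TNB absorbance, 405 nm filter. Four-parameter Hill fit across titration.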
NS1 function inh: blocks influenza NS1 protein function | hit rate 0.4% among 270,000 | Potency, µM (titrated, usually from 46.1 µM); calls by dose curve; further: actives are rising curves; nearly all actives have a fitted effect of over 50% in size
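Recovery from NS1-induced slow growth read by OD600 in budding yeast switched to galactose assay medium (pH 6.0, -URA) at 1:100 dilution. Compound 23 nl per well; the matching strain lacking NS1 serves as control.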
Pf growth 48h: P. falciparum growth inhibition at 48 hours (one generation) | hit rate 5.9% among 310,000 | Potency, µM (doses to about 28.7 µM), most hits filed as inhibitors | P. falciparum luciferase growth in erythrocytes, 48 h
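Here the parasites carry a stable luciferase gene and grow inside erythrocytes in Albumax-based RPMI medium with compound for one erythrocytic cycle. Activity is scored as loss of luminescent signal.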
Of the large screens only hits and unclear results are named; the others gave an inactive call. In the library only some 21% were active in any assay of this set; here they are far more common. Unless noted, the call rests on the fitted dose curve; in most records, active means well fitted curve in the direction sought with a large enough effect; inconclusive means small, poorly fitted or top-dose-only effect, or another doubt; inactive means no such curve, though single readings can be large; an effect the other way counts as inactive or inconclusive.

Fc1ccc(Nc2nc3ccccc3s2)cc1	Cycloheximide cs 40, Shiga inhibitor 120 (no result: NS1 function inh)
COc1ccccc1N1CCN(/N=C/c2ccc(OC)c(OC)c2OC)CC1	none
Cc1cc(Oc2nnnn2-c2ccccc2)ccc1Cl	Cycloheximide cs 30 (no result: Pf growth 48h)
CC(=O)Nc1cccc(OCc2cnc(Cl)s2)c1	none
Cc1ccc(-c2cc3ccccc3nc2N)cc1	Cycloheximide cs 18, Shiga inhibitor 71
COC(=O)c1ccc(CO/N=C(\NC(C)=O)c2nonc2NC(C)=O)cc1	none
CCN(CC)S(=O)(=O)c1cc(C(=O)Nc2cccnc2)ccc1Cl	none (no result: Pf growth 96h)
O=C(Nc1ccc2nc(-c3cccnc3)[nH]c2c1)C1CCCCC1	none
COc1ccccc1OCC(=O)c1[nH]c(C)c(C(C)=O)c1C	none
Cc1ccc(C(=O)N/C(=C\c2ccccc2)C(=O)OCc2ccccc2)cc1	Cycloheximide cs 45, Shiga inhibitor 71
CCc1cc(=O)oc2cc(OCC(N)=O)c(Cl)cc12	none (no result: Pf growth 96h)
O=C1CC(c2ccc(F)cc2)CC2=C1C(c1ccc([N+](=O)[O-])o1)Nc1ccccc1N2 (configuration not stated)	Pf growth 96h inconclusive, Cycloheximide cs 12, Sm TGR block 16µM, Pf growth 48h inconclusive
Cc1cc(C(=O)CN2C(=O)NC3(CCCCC3)C2=O)c(C)n1-c1ccc2c(c1)OCO2	Pf growth 96h 13µM, Pf growth 48h inconclusive
Cc1ccc(Nc2nc3ccccc3s2)cc1	Cycloheximide cs 29, Shiga inhibitor 72
Cn1c(=O)oc2cc(S(=O)(=O)Nc3ccc4c(c3)OCCO4)ccc21	Pf growth 48h inconclusive
CCC(=O)N1CCN(c2ccc(Cl)cc2NC(=O)c2ccc(N3CCCC3)c([N+](=O)[O-])c2)CC1	Pf growth 96h 1.9µM, Pf growth 48h inconclusive
CN1CCN(c2nc(-c3cccnc3)nc3ccccc23)CC1	Pf growth 48h inconclusive
CC(=O)Nc1cc(C(=O)c2ccccc2)ccc1N1CCOCC1	none
O=S(=O)(Nc1cccnc1)c1cccc2cccnc12	none (no result: Pf growth 96h, Cycloheximide cs, Shiga inhibitor, Sm TGR block, Pf growth 48h)
Cc1cccc(OCC(=O)NC(=S)Nc2ccc(S(=O)(=O)NC3CCCCC3)cc2)c1	none (no result: Pf growth 48h)
Nc1nc(NCCO)nc(N2CCCCCC2)c1[N+](=O)[O-]	none
Oc1c([C@H](Nc2ccccn2)c2ccccc2)ccc2cccnc12	none (no result: Pf growth 96h, Cycloheximide cs, Shiga inhibitor, Sm TGR block, Pf growth 48h)
COc1ccccc1C(C)Nc1nc(-c2cccnc2)nc2ccccc12 (configuration not stated)	Pf growth 96h inconclusive, Pf growth 48h 13µM
CCCCC(CC)C(=O)NCCCN1CCN(CCCNC(=O)C(CC)CCCC)CC1 (configuration not stated)	Sm TGR block inconclusive, Pf growth 48h 5.9µM
O=C(Nc1ccc2ncccc2c1)c1ccccc1	Pf growth 96h inconclusive
O=C(c1ccc([N+](=O)[O-])o1)N(Cc1nnc(-c2ccccc2Cl)o1)C1CC1	Pf growth 96h inconclusive, Sm TGR block 50µM, Pf growth 48h inconclusive (no result: Cycloheximide cs, Shiga inhibitor, NS1 function inh)
Cc1cccc(C)c1NC(=O)/C(=C/c1ccco1)c1ccccc1	Pf growth 96h 10µM, Sm TGR block 32µM (no result: Pf growth 48h)
CN(C(=O)c1ccccc1OCc1ccc(F)cc1)c1c(N)n(Cc2ccccc2)c(=O)[nH]c1=O	Pf growth 48h inconclusive (no result: Cycloheximide cs, Shiga inhibitor, NS1 function inh)
COc1cc(OC)cc(C2=Nn3c(nnc3-c3ccccc3O)SC2)c1	none (no result: Pf growth 96h, Sm TGR block, NS1 function inh, Pf growth 48h)
O=C(NCC1CCCO1)c1ccc(S(=O)(=O)N2CCC(c3nc4ccc(Cl)cc4[nH]3)CC2)cc1 (configuration not stated)	Pf growth 48h 13µM
COc1cccc(-c2c(-c3cc(OC)cc(OC)c3)n(C)c3ccc(-c4ccc(OC)nc4)cc23)c1	Pf growth 96h inconclusive, Pf growth 48h inconclusive (no result: Cycloheximide cs, Shiga inhibitor, NS1 function inh)
NNc1nc(NCc2ccccc2)nc(N2CCOCC2)n1	Pf growth 48h inconclusive
CC(C)COP(=O)(c1ccc(N(C)C)cc1)C(O)c1ccc(Br)cc1 (configuration not stated)	Pf growth 96h 10µM, Pf growth 48h inconclusive
O=C(O)c1cc(S(=O)(=O)NC23CC4CC(CC(C4)C2)C3)ccc1Cl	none
O=C1CS/C(=N/N=C/c2ccco2)N1Cc1ccc(F)cc1	Sm TGR block 25µM
CC1CCN(S(=O)(=O)c2cccc(C(=O)Nc3nncs3)c2)CC1	none
Cc1cc(C(=O)N2CCN(C(c3ccccc3)c3ccccc3)CC2)no1	Pf growth 96h inconclusive, Pf growth 48h 9.3µM
Oc1ccccc1-c1nc(N2CCCC2)c2ccccc2n1	Pf growth 96h 4.1µM (no result: Pf growth 48h)
COc1ccccc1-c1coc2cc(OC(=O)N3CCOCC3)ccc2c1=O	Cycloheximide cs 48, Shiga inhibitor 101
O=C1CCCN1c1ccc(S(=O)(=O)N2CCCCC2)cc1	Pf growth 48h inconclusive
COc1ccc(S(=O)(=O)NCC(c2cccnc2)N2CCN(c3ccccc3)CC2)cc1C (configuration not stated)	Pf growth 96h inconclusive, Sm TGR block inconclusive (no result: Pf growth 48h)
COc1cccc(C(=O)Nc2nc3ccccc3[nH]2)c1	Cycloheximide cs 27 (no result: Pf growth 48h)
O=C(Nc1nc2ccccc2[nH]1)c1cccc(F)c1	Cycloheximide cs 24, Shiga inhibitor 58
O=[N+]([O-])c1ccc(/C=N/Nc2nc(NCc3ccccc3)nc(N3CCOCC3)n2)cc1	Pf growth 48h 13.1µM (no result: NS1 function inh)
